According to PubChem BioAssay (NCATS):
Results filed as inconclusive are left out. Active and inactive are the calls of the source. Unless noted, calls come from the whole dose curve; as a rule, active = well fitted curve in the direction sought with a large enough effect; inconclusive = small, poorly fitted or top-dose-only effect, or another doubt; inactive = no such curve, though single readings can be large; an effect the other way counts as inactive or inconclusive.

Key:
[1] = AP1 Signaling Pathway (AID 357; active = well fitted curve in either direction with a large enough effect, not every such curve was filed as active; note: % is set by controls: 0 for no effect and ±100 for the full control effect); conditions: ME-180 AP-1-bla reporter, EGF-induced, beta-lactamase ratio, 5 h; at 7.69 µM (top of the series) unless noted
Method in brief: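 ME-180 cells with beta-lactamase reporter under AP-1 response element, stimulated with EC50 EGF; compounds tested in titration series, 5 h at 37 °C. CCF4 substrate added 2.5 h at room temperature; 460/530 nm emission ratio gave %activity and AC50.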

[2] = target: Ubiquitin carboxyl-terminal hydrolase 1 (Homo sapiens) (UniProt O94782); assay: Inhibitors of USP1/UAF1: Pilot qHTS (AID 504865);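 note: rhodamine fluorescence freed from ubiquitin-rhodamine substrate followed over time; top concentration of the series differs between compounds; % is set by controls: 0 for no effect and ±100 for the full control effect; nearly all actives have a fitted effect of over 35% in size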
Chain of Ubiquitin carboxyl-terminal hydrolase 1 (Homo sapiens) (O94782 whole entry, looked up): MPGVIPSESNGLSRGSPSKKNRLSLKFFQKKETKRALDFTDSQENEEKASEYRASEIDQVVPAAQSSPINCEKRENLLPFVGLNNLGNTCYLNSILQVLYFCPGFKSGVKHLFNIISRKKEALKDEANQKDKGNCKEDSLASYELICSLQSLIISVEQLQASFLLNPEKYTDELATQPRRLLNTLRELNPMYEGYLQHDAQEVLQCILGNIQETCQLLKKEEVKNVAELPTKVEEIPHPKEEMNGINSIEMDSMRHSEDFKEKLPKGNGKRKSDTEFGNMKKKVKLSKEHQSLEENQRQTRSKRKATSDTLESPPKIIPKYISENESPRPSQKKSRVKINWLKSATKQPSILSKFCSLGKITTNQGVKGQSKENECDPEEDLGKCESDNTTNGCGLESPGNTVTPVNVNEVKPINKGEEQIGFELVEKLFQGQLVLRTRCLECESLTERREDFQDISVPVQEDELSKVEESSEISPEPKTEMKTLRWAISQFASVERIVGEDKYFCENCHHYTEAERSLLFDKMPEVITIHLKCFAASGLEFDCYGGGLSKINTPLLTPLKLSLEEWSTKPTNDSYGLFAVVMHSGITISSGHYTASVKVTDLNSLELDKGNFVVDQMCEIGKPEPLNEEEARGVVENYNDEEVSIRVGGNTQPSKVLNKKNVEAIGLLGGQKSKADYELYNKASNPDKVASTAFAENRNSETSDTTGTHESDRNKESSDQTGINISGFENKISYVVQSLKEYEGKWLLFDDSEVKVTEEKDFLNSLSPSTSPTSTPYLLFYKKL
Method in brief: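 1nM USP1/UAF1 + cpd, 15 min RT; start w/ Ub-Rho 150nM final; kinetic FL 480/540 nm, 6 reads q60 s. Buffer 50mM HEPES pH 7.8, 0.5mM EDTA, 1mM TCEP, 0.01% Tween-20, 0.1 mg/ml BSA.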

[3] = NCATS anti-infectives library activity on HEK293 viability as a counter-qHTS vs the C. elegans viability qHTS (AID 1745854);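 note: HEK293 cells exposed to compounds for 24 hr before the viability read; % is set by controls: 0 for no effect and ±100 for the full control effect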
Method in brief: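 Compound titrations (final up to 41.7 uM) were incubated with HEK293 cells for 24 hr at 37C under 5% CO2. Viable cells were quantified with CellTiter-Glo after 10 min at ambient temperature.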

[4] = target: Glutathione peroxidase 1 (Homo sapiens) (UniProt P07203); assay: Primary qHTS Assay for Inhibitors of Recombinant Selenoprotein Glutathione Peroxidase 1 (GPX1) (AID 1845191); note: nearly all actives have a fitted effect of over 65% in size
Chain of Glutathione peroxidase 1 (Homo sapiens) (P07203 whole entry, looked up): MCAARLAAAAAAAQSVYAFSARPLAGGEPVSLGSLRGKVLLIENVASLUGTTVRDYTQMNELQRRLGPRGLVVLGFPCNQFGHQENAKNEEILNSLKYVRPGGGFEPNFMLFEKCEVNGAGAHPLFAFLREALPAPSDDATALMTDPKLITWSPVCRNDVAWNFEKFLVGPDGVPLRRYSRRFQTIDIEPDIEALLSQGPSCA
Method in brief: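 GPX1 10 nM, GR 100 nM, GSH 1 mM, NADPH 0.5 mM, CHP 0.5 mM (final). 30-min cpd preincubation, RT. Ex340/Em450 read t=0, t=15 min.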

[5] = target: Phospholipid hydroperoxide glutathione peroxidase GPX4 (Homo sapiens) (UniProt P36969); assay: Primary qHTS Assay for Inhibitors of Recombinant Selenoprotein Glutathione Peroxidase 4 (GPX4) (AID 1845192); note: nearly all actives have a fitted effect of over 65% in size; note: potency is the fitted concentration of half-maximal effect
Chain of Phospholipid hydroperoxide glutathione peroxidase GPX4 (Homo sapiens) (P36969 whole entry, looked up): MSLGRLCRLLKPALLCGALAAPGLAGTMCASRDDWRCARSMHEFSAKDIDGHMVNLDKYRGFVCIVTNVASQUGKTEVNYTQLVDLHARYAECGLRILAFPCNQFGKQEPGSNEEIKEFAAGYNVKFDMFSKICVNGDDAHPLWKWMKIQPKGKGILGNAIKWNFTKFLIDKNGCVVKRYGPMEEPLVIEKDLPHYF
Method in brief: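 qHTS, GR-coupled: GPX4 200 nM + cpd 30 min RT → GSH 1 mM, NADPH 0.5 mM, GR 100 nM → CHP 0.5 mM start; fluor 340/450 at t0 and t15 min; no-enzyme wells as control.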

[6] = target: Mitogen-activated protein kinase 10 (Mus musculus) (UniProt Q61831); assay: JNK3 AlphaScreen Assay (AID 530; active = well fitted curve in either direction with a large enough effect, not every such curve was filed as active;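 note: kinase came from lysate of stimulated human HepG2 cells; signal reports phosphorylation of biotinylated GST-cJun 1-79 at Ser73 with 10 µM ATP; % is set by controls: 0 for no effect and ±100 for the full control effect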)
Method in brief: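 Biotinylated GST-cJun(1-79) served as substrate for JNK3 in HepG2 lysates stimulated with IL-1beta and TNF-alpha. ATP was 10 uM final, pH 7.6. Ser73 phosphorylation was quantified by AlphaScreen (680 nm excitation).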

[7] = target: Cytochrome P450 3A4 (Homo sapiens) (UniProt P08684); assay: qHTS Assay for Inhibitors and Substrates of Cytochrome P450 3A4 (AID 884); note: nearly all actives have a fitted effect of over 50% in size; note: potency is the fitted concentration of half-maximal effect
Chain of Cytochrome P450 3A4 (Homo sapiens) (P08684 whole entry, looked up): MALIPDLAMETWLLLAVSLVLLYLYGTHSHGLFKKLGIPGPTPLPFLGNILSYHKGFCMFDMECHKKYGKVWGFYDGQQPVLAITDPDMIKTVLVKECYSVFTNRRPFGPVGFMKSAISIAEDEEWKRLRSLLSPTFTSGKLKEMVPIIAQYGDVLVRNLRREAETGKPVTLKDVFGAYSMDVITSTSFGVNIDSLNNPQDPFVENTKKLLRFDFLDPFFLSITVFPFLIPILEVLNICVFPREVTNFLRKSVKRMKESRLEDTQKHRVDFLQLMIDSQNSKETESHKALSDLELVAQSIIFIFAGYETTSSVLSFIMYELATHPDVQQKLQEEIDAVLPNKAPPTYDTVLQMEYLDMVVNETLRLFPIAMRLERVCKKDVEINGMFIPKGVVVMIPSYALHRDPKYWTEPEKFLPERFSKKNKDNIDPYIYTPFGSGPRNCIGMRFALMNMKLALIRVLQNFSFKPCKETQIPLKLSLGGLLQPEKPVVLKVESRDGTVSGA
Method in brief: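 Luminescent readout of luciferin produced by CYP3A4 (20 nM) dealkylation of Luciferin-PPXE, 25 uM (its KM). NADPH-driven reaction ran 60 min at RT after 10 min compound preincubation; data scaled to 57 uM ketoconazole as 100% inhibition.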

[8] = target: Lysosomal acid glucosylceramidase (Homo sapiens) (UniProt P04062); assay: Glucocerebrosidase-p2 (AID 348; in the data active = potency below about 10 µM; note: potency is the fitted concentration of half-maximal effect); conditions: purified GBA, blue fluorogenic substrate, 40 min
Chain of Lysosomal acid glucosylceramidase (Homo sapiens) (P04062 whole entry, looked up): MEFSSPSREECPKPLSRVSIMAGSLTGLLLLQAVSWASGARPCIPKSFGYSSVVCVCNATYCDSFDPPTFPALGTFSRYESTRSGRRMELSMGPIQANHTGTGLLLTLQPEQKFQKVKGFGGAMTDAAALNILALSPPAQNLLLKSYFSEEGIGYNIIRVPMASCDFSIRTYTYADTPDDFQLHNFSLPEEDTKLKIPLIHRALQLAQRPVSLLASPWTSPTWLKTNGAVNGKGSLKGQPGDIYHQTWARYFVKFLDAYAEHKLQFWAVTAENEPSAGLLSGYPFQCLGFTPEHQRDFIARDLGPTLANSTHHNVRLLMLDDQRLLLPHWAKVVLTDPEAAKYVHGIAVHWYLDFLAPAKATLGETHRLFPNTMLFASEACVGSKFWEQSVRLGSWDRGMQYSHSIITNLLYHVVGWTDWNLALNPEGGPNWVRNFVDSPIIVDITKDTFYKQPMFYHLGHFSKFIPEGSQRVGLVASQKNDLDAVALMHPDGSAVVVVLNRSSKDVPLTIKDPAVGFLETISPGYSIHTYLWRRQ
Method in brief: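 Normal human glucocerebrosidase (0.2 nM) with blue fluorogenic substrate (80 uM final) in citrate/phosphate pH 5.9 with 10mM sodium taurocholate, 0.01% tween-20; 40 min RT, NaOH/glycine stop; fluorescence Ex 365/Em 440; AC50 from a titration from 0.6 nM upwards.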

[9] = target: Cytochrome P450 1A2 (Homo sapiens) (UniProt P05177); assay: p450-cyp1a2 (AID 410; calls by dose curve; note: potency is the fitted concentration of half-maximal effect)
Chain of Cytochrome P450 1A2 (Homo sapiens) (P05177 whole entry, looked up): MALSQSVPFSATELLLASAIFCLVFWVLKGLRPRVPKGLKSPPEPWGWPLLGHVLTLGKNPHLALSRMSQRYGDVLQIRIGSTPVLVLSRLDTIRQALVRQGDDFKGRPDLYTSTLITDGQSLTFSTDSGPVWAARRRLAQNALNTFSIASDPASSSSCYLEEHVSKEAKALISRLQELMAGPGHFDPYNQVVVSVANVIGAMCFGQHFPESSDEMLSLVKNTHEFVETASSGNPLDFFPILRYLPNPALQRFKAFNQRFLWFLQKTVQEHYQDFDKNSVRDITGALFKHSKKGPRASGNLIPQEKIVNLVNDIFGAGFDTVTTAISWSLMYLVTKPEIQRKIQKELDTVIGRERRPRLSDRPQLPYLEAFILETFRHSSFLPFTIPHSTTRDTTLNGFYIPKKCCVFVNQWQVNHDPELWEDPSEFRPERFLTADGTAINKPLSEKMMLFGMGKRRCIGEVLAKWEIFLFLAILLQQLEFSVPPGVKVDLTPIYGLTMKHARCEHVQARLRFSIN
Method in brief: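 Read-out is luminescence from luciferin produced by CYP1A2 demethylation of Luciferin-ME (100uM, at Km). Detection reagent stopped the 60 min NADPH-dependent reaction; signals were normalized to 57 uM furafylline.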

[10] = NFAT Signaling Pathway (AID 444; active = well fitted curve in either direction with a large enough effect, not every such curve was filed as active;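 note: carbachol stimulus at about its EC50 of 1 µM final; % is set by controls: 0 for no effect and ±100 for the full control effect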); conditions: Jurkat NFAT-bla M1, carbachol, beta-lactamase ratio, 5 h; at 7.69 µM (top of the series) unless noted
Method in brief: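 Jurkat cells carrying an NFAT-driven β-lactamase reporter and co-transfected muscarinic M1 receptor were treated with compound plus carbachol (1 uM final, an EC50 level) for 5 h at 37 °C. CCF4 loading followed for 1 h at RT; 460/530 nm ratio gave %activity.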

[11] = target: Glucocorticoid receptor (Homo sapiens) (UniProt P04150); assay: GR-GFP Redistribution (AID 450;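 active = compounds whose dose series gives a full or clear partial fitted curve of increased nuclear translocation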; note: potency is the fitted concentration of half-maximal effect); conditions: U2OS GR-GFP nuclear translocation, laser cytometry, 2 h
Chain of Glucocorticoid receptor (Homo sapiens) (P04150 whole entry, looked up, the tested form may be a part): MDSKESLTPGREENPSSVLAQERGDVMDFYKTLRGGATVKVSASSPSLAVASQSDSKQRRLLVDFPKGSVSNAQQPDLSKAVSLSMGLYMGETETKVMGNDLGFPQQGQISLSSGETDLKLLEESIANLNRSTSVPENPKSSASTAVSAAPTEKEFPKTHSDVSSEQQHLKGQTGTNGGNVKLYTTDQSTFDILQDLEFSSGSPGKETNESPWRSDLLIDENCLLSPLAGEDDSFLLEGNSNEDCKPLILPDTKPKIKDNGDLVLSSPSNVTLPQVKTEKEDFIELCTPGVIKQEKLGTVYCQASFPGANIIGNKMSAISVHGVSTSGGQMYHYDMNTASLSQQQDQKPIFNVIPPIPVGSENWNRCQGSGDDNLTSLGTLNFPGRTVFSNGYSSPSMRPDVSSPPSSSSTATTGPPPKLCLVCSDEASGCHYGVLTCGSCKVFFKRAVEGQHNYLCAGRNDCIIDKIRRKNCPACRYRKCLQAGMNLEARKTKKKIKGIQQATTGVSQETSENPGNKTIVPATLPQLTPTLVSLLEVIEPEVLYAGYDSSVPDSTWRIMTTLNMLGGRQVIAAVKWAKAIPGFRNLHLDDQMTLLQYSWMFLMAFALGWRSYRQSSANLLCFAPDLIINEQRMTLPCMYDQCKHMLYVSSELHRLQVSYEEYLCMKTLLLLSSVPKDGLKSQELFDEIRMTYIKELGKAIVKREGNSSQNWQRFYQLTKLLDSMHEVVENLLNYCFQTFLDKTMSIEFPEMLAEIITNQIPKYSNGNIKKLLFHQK

[12] = target: Glucocorticoid receptor (Homo sapiens) (UniProt P04150); assay: GR-EFC Redistribution (AID 451; calls by dose curve; note: potency is the fitted concentration of half-maximal effect); conditions: CHO-K1 GR-EFC translocation, beta-gal luminescence, 2 h
Method in brief: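 CHO-K1 cells stably expressing nuclear-localized β-gal enzyme acceptor and GR fused C-terminally to the enzyme donor fragment; ligand-driven nuclear translocation restores β-gal by complementation. Compounds titrated up to 46 uM final, 2 h at 37 °C; luminescence read.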

[13] = target: 3',5'-cyclic-AMP phosphodiesterase 4B (Homo sapiens) (UniProt Q07343); assay: qHTS Assay for Inhibitors of PDE-IV (AID 607; active = well fitted activation curve with a large enough effect in the main read-out, with a control signal flat, not every such curve was filed as active; note: % of control where 0% means no effect)
Method in brief: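 HEK293 ACTOne cells with CNG channel (1000/well), endogenous PDE4; membrane potential dye, compounds up to 22.9 uM final. Fluorescence Ex 535/Em 590; RO 20-1724 (100 uM final) as reference.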

[14] = target: Cytochrome P450 3A4 (Homo sapiens) (UniProt P08684); assay: qHTS Assay for Activators of Cytochrome P450 3A4 (AID 885); note: nearly all actives have a fitted effect of over 65% in size
Method in brief: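 Human CYP3A4 dealkylates Luciferin-PPXE to luciferin, which luciferase detection converts to light. Substrate was at its KM (25uM), buffer 200mM KPO4, reaction 60 min at RT.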

[15] = target: Dual specificity protein kinase CLK4 (Homo sapiens) (UniProt Q9HAZ1); assay: qHTS Assay for Inhibitors of CDC-like Kinase 4 (Kinase-Glo Assay) (AID 1770); note: nearly all actives have a fitted effect of over 65% in size; note: potency is the fitted concentration of half-maximal effect
Chain of Dual specificity protein kinase CLK4 (Homo sapiens) (Q9HAZ1 whole entry, looked up): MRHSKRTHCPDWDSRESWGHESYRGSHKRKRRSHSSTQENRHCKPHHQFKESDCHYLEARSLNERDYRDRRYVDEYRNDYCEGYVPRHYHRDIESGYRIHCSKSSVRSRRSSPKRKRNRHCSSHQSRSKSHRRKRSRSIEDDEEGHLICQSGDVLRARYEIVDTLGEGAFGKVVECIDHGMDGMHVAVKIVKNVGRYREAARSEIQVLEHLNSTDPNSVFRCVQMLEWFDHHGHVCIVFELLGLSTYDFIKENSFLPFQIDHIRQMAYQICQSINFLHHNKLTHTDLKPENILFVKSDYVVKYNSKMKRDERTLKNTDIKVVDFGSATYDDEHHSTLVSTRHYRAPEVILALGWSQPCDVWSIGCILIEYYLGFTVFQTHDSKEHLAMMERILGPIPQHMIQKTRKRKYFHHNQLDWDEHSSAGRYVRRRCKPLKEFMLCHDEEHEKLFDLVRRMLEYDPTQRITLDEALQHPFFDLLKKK
Method in brief: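 Readout: Kinase-Glo luminescence from ATP left after a 4.5 h room-temperature reaction of 25 nM Clk4 with 100 uM RS peptide and 1 uM ATP (final). Buffer: 25 mM Tris pH 7.5, 10 mM MgCl2.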

[16] = target: Dual specificity protein kinase CLK4 (Homo sapiens) (UniProt Q9HAZ1); assay: qHTS Assay for Inhibitors of CDC-like Kinase 4 (ADP-Glo Assay) (AID 1771); note: nearly all actives have a fitted effect of over 70% in size; note: potency is the fitted concentration of half-maximal effect
Method in brief: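 In this ADP-Glo format, 1 uM ATP and 100 uM RS peptide served as substrates for 25 nM Clk4 in Mg2+/EGTA/DTT/Triton buffer; reactions ran 1 hr at room temperature before luminescent ADP quantification.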

[17] = target: Dual specificity protein kinase CLK4 (Homo sapiens) (UniProt Q9HAZ1); assay: qHTS Assay for Inhibitors of CDC-like Kinase 4 (ADP-FP Assay) (AID 1795); note: nearly all actives have a fitted effect of over 60% in size; note: potency is the fitted concentration of half-maximal effect
Method in brief: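 FP readout: Orange Transcreener ADP2 tracer (4 nM) plus ADP antibody, read after 30 min at room temperature. Kinase step: 6.25 nM Clk4, 100 uM RS peptide, 1 uM ATP, pH 7.5, 1 h.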

[18] = Stat Signaling Pathway (AID 446; active = well fitted curve in either direction with a large enough effect, not every such curve was filed as active)
Method in brief: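 Normalization used AC90 stimulation (300 pM IL-6) and AC90 inhibition (125 nM pan-JAK inhibitor at 40 pM IL-6). The underlying signal is SIE-driven beta-lactamase in ME-180 cells after 5 h IL-6 exposure with compound.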

[19] = target: Cytochrome P450 2D6 (Homo sapiens) (UniProt P10635); assay: qHTS Assay for Inhibitors and Substrates of Cytochrome P450 2D6 (AID 891); note: potency is the fitted concentration of half-maximal effect; nearly all actives have a fitted effect of over 60% in size
Chain of Cytochrome P450 2D6 (Homo sapiens) (P10635 whole entry, looked up): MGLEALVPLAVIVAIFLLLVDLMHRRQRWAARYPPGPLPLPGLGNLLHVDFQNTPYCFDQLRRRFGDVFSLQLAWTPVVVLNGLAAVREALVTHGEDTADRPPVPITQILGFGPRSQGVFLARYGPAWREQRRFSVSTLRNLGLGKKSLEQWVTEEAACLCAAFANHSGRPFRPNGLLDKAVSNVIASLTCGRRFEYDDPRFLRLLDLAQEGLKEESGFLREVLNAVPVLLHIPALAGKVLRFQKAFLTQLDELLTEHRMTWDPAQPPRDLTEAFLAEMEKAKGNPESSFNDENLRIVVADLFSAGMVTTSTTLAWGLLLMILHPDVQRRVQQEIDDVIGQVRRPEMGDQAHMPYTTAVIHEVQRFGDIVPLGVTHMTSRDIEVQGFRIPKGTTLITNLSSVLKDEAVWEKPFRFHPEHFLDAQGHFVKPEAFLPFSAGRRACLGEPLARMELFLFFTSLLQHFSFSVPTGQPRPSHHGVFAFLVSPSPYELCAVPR
Method in brief: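 Luminescent read-out of luciferin formed by 5 nM human CYP2D6 demethylating 30 uM Luciferin-ME EGE (Km level) over 60 min at room temperature after NADPH regeneration addition. Data normalized to full inhibition by 1.43 uM quinidine.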

CCC(C)n1ncn(-c2ccc(N3CCN(c4ccc(OCC5COC(Cn6cncn6)(c6ccc(Cl)cc6Cl)O5)cc4)CC3)cc2)c1=O (configuration not stated)
inactive: activity change, negative = inhibition [1] -2.36% [at 17.2 µM] | Potency [2] | Potency [3] | Potency [4] | Potency [5]

C=C[C@@H]1C[C@]1(NC(=O)[C@@H]1C[C@@H]2CN1C(=O)[C@H](C(C)(C)C)NC(=O)O[C@@H]1C[C@H]1CCCCCc1nc3ccc(OC)cc3nc1O2)C(=O)NS(=O)(=O)C1CC1
inactive: Potency [3]
active: Potency [5] 5.62 µM

CC12CCC(CC1=O)C2(C)C (configuration not stated)
inactive: Potency [6] | Potency [7] | Potency [3]

O=c1c(O[C@@H]2O[C@H](CO)[C@H](O)[C@H](O)[C@H]2O)c(-c2ccc(O)c(O)c2)oc2cc(O)cc(O)c12
inactive: Potency [3]

O=C1CC(c2ccccc2)Oc2ccccc21 (configuration not stated)
inactive: Potency [7] | Potency [2] | Potency [3]

COC(=O)N[C@H](C(=O)N1CCC[C@H]1C(=O)Nc1ccc([C@@H]2CC[C@@H](c3ccc(NC(=O)[C@@H]4CCCN4C(=O)[C@@H](NC(=O)OC)C(C)C)cc3)N2c2ccc(C(C)(C)C)cc2)cc1)C(C)C
inactive: Potency [3] | Potency [4]

COCCn1c(=O)c(-c2cccc(C#N)c2)nc2cnc(OCc3ccccc3)nc21
active: Potency [9] 12.6 µM
inactive: Potency [8] > 11.4 µM | activity change, negative = inhibition [1] -20.4% | activity change, negative = inhibition [10] -5.35% | Potency [11] > 9.22 µM | Potency [12] > 46 µM | Potency [6] | Potency [13] | outcome [14] | Potency [15] | Potency [16] | Potency [17] | Potency [2]

COc1ccccc1-c1ccc2ncnc(N3CCOCC3)c2c1
active: Potency [9] 0.631 µM | Potency [7] 6.31 µM | Potency [15] 11.2 µM | Potency [16] 12.6 µM | Potency [17] 11.2 µM
inactive: Potency [8] > 11.4 µM | activity change, negative = inhibition [10] 18.9% | outcome [18] | Potency [11] > 46 µM | Potency [12] > 46 µM | Potency [6] | outcome [14] | Potency [2]

CCNc1ncc2nc(-c3ccccc3)c(=O)n(CCC#N)c2n1
inactive: Potency [8] > 11.4 µM | activity change, negative = inhibition [1] -3.6% | activity change, negative = inhibition [10] 27.9% | Potency [11] > 9.22 µM | Potency [12] > 46 µM | Potency [6] | outcome [14] | Potency [15] | Potency [16] | Potency [17] | Potency [2]
active: Potency [9] 3.16 µM | Potency [19] 0.501 µM

O=c1c(CCc2ccccc2)nc2cnc(Oc3ccccc3)nc2n1C1CC1
active: Potency [9] 7.94 µM
inactive: Potency [8] > 11.4 µM | activity change, negative = inhibition [1] -15.6% | activity change, negative = inhibition [10] -5.31% | outcome [18] | Potency [11] > 9.22 µM | Potency [12] > 46 µM | outcome [14] | Potency [15] | Potency [16] | Potency [17] | Potency [2]
